Test results taken from the supplement of paper PMC12067093, “Discovery and optimisation of a covalent ligand for TRIM25 and its application to targeted protein ubiquitination” (Chemical Science, 2025).
About 21,000 targets were measured; listed, in parts, are those with the largest changes and a random draw of the rest.

compound: Cc1cc(ccc1-c1ccccc1)C(=O)N1CCCN(CC1)C(=O)CCl [compound 10]; assay: probe-labelled cysteine peptide fold change vs DMSO (competition) (log2 fold change); higher = less target engagement (more negative = stronger competition); details: 10 µM; THP-1; incubation time: 4 h
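Further: competitive profiling in live THP-1 cells: cysteine peptides tagged with an iodoacetamide desthiobiotin (IA-DTB) probe, intensity after compound treatment relative to DMSO-treated cells.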

UniProt P62995, sequence (P62995 whole entry, looked up): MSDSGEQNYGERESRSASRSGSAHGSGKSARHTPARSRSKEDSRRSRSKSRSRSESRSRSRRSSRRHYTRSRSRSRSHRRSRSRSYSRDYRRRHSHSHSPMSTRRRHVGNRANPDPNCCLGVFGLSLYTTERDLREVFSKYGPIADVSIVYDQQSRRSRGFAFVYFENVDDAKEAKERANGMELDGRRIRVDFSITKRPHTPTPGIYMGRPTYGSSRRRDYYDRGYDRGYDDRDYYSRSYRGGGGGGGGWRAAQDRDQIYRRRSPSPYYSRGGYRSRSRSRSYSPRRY
UniProt Q99757, sequence (Q99757 whole entry, looked up): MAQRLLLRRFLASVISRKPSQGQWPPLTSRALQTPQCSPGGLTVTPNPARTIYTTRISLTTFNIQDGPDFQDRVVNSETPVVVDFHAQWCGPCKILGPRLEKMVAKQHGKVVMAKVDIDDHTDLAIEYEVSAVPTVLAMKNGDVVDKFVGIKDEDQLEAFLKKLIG
UniProt Q9UPN9, sequence (Q9UPN9 whole entry, looked up): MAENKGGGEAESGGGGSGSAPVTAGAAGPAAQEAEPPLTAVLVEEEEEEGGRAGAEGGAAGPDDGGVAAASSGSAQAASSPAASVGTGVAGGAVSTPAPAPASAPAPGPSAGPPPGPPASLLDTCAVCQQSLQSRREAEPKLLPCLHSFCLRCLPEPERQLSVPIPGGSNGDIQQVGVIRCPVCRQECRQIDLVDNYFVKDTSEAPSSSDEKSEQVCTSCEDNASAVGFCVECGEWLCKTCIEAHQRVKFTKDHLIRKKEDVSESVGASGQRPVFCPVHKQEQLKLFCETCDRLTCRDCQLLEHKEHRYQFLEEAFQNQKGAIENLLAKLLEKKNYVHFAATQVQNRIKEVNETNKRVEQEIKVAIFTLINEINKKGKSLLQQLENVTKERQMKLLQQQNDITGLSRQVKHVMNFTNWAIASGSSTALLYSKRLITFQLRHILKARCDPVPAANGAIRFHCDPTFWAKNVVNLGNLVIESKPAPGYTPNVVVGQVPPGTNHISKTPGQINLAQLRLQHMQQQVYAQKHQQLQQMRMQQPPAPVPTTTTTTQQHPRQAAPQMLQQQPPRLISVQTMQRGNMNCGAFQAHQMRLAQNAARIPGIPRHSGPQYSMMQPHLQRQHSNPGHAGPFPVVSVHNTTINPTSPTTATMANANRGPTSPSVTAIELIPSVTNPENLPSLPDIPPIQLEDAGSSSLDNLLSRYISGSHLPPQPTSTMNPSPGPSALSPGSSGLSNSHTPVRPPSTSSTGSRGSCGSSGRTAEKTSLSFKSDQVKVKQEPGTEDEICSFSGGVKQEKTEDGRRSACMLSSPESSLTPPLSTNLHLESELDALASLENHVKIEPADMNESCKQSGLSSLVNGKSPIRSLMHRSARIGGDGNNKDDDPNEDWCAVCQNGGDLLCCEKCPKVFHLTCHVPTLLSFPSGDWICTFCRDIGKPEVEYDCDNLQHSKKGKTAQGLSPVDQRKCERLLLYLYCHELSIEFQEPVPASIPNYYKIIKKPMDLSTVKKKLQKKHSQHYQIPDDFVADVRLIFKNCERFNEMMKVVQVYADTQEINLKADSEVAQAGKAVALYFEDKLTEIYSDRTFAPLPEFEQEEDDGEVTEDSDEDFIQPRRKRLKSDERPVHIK
UniProt Q8NEZ2, sequence (Q8NEZ2 whole entry): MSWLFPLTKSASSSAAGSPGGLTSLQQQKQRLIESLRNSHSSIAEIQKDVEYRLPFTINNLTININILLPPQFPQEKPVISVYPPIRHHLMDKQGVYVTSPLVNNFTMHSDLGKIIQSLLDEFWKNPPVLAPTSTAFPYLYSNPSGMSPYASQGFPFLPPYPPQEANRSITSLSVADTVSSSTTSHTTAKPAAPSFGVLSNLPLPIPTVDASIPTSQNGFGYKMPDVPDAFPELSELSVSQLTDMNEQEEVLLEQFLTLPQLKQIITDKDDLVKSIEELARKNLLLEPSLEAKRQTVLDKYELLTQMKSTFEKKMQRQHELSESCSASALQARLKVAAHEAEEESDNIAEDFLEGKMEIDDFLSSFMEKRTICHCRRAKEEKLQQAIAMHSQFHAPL
UniProt Q9H0U9, sequence (Q9H0U9 whole entry): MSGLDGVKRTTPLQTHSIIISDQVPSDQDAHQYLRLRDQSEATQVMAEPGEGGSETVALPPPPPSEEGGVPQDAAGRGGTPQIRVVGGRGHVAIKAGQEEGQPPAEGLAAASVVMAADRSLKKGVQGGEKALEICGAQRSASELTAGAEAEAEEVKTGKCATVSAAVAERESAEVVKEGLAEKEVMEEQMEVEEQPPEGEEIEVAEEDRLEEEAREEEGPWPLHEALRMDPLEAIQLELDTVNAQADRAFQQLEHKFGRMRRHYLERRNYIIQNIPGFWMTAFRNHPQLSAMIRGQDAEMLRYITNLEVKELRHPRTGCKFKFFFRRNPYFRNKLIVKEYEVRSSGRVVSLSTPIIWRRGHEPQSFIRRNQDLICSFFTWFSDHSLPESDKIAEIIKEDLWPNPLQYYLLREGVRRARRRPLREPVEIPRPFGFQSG

Compared with “UQCRC2_P22695_192_NALANPLYCPDYR (UniProt P22695)”, “VPS37A_Q8NEZ2_375_TICHCR (UniProt Q8NEZ2)” is higher in “probe-labelled cysteine peptide fold change” value: 0.015 for the first, 0.41 for the second.

First: TXNDC9_O14530_94_ESENVVCHFYR (UniProt O14530)
UniProt O14530, sequence (O14530 whole entry): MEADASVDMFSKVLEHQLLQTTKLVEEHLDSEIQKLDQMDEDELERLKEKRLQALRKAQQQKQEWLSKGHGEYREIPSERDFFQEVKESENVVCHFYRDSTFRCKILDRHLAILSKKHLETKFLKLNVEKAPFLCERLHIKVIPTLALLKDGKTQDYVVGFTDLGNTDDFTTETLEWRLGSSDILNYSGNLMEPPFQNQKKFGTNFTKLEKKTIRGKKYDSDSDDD
Second: UBR1_Q8IWV7_1101_EVLTCILCQEEQEVK (UniProt Q8IWV7)
The “probe-labelled cysteine peptide fold change” value of the first is higher: -0.0612 for the first, -0.162 for the second.

Compared with “UBR4_Q5T4S7_2618+2619_QLEGDCCSFITQLVNHFWK (UniProt Q5T4S7)”, “TPRA1_Q86W33_296_CQVDETEEPDVHLPQPYAVAR (UniProt Q86W33)” is lower in “probe-labelled cysteine peptide fold change” value: 0.0442 for the first, -0.418 for the second.

First: USP19_O94966_1169_EEQLPSYDLYAVINHYGGMIGGHYTACAR (UniProt O94966)
Second: USP40_Q9NVE5_50_NQGGTCYLNSLLQTLHFTPEFR (UniProt Q9NVE5)
UniProt Q9NVE5, sequence (Q9NVE5 whole entry, looked up): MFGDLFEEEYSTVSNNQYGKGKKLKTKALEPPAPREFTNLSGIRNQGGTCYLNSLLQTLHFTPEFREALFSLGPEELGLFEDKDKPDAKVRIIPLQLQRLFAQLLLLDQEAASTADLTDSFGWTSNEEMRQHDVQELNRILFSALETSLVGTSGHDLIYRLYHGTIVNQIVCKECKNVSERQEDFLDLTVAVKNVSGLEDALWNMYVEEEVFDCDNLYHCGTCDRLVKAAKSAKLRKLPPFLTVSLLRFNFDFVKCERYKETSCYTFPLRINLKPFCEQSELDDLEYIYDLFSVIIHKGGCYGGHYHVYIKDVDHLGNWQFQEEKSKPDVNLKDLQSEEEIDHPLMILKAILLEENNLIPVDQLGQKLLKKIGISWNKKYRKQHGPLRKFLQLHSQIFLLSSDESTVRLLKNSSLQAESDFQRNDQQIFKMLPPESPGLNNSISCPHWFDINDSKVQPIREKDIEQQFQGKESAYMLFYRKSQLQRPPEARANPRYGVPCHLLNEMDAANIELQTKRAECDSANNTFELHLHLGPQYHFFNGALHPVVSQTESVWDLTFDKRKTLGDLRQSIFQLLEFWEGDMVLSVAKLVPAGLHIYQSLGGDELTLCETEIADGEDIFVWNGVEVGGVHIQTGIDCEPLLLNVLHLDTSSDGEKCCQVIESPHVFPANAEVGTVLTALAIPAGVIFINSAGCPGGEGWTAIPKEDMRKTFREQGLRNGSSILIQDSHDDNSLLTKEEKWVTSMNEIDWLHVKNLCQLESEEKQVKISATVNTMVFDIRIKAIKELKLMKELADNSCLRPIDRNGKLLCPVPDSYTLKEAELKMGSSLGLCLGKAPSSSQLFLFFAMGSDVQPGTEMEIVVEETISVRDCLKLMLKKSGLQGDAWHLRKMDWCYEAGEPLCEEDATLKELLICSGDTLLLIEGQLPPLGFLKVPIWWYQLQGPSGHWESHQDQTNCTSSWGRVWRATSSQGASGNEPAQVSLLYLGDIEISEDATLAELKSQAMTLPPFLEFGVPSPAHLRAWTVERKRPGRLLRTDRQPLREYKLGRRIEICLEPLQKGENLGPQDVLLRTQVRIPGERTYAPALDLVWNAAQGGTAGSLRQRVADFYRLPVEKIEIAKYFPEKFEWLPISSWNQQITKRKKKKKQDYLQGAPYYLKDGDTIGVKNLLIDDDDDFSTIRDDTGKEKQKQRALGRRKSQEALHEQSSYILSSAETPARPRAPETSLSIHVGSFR
The “probe-labelled cysteine peptide fold change” value of the first is higher: -0.00515 for the first, -0.592 for the second.

Going from “USP11_P51784_894_DGHYTTFACNK (UniProt P51784)” to “TUBA4A_P68366_4_MRECISVHVGQAGVQMGNACWELYCLEHGIQPDGQMPSDK (UniProt P68366)”, the “probe-labelled cysteine peptide fold change” value falls from -0.051 to -0.0787.

Going from UBA6_A0AVT1_721_ALQLLHCFPLDIR to “TSPYL1_Q9H0U9_375_NQDLICSFFTWFSDHSLPESDK (UniProt Q9H0U9)”, the “probe-labelled cysteine peptide fold change” value rises from 0.0248 to 0.781.

Compared with “TRA2B_P62995_119_ANPDPNCCLGVFGLSLYTTER (UniProt P62995)”, “UVRAG_Q9P2Y5_186_TILLQVDQNCVR (UniProt Q9P2Y5)” is lower in “probe-labelled cysteine peptide fold change” value: 0.163 for the first, -0.089 for the second.

First: UFC1_Q9Y3C8_116_ICLTDHFKPLWAR (UniProt Q9Y3C8)
UniProt Q9Y3C8, sequence (Q9Y3C8 whole entry, looked up): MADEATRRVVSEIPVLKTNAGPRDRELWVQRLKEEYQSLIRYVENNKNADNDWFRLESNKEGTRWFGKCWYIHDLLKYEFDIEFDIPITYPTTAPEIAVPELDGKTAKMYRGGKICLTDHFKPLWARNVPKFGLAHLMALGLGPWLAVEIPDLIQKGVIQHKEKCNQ
Second: USP15_Q9Y4E8_633+634_ISTETEETEGSLHCCK (UniProt Q9Y4E8)
UniProt Q9Y4E8, sequence (Q9Y4E8 whole entry, looked up): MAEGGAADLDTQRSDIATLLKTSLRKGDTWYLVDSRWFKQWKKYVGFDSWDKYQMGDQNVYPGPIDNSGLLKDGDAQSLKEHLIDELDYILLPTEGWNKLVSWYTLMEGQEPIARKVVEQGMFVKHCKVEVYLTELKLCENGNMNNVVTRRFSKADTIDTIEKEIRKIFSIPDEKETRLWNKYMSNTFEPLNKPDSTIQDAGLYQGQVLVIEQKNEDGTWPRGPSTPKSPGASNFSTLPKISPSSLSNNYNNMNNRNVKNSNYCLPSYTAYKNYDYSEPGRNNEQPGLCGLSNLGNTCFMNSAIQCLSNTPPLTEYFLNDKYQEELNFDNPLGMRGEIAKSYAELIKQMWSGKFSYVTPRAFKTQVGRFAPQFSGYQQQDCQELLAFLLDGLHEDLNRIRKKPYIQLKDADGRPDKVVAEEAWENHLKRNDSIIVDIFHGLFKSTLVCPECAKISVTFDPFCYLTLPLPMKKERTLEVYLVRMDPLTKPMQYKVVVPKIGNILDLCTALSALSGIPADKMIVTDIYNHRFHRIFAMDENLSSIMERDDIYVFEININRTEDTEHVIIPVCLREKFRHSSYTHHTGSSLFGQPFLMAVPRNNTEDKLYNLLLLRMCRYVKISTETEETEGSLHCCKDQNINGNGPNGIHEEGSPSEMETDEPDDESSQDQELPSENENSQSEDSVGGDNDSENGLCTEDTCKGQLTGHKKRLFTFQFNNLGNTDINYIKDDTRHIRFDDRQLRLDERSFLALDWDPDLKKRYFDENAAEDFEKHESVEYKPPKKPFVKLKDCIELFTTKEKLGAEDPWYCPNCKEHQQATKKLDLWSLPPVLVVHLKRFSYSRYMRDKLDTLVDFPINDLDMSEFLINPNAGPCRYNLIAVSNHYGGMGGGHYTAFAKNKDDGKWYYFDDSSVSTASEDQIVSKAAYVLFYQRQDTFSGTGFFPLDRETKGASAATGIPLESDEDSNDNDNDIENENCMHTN
The “probe-labelled cysteine peptide fold change” value of the first is higher: -0.183 for the first, -0.567 for the second.

Compared with “VAPA_Q9P0L0_179_KLMEECK (UniProt Q9P0L0)”, “TRNT1_Q96Q11_373_YQGEHCLLK (UniProt Q96Q11)” is lower in “probe-labelled cysteine peptide fold change” value: -0.0535 for the first, -0.39 for the second.

First: USP24_Q9UPU5_995_QLCSPVDNIQIFTNDSLLTVNK (UniProt Q9UPU5)
Second: TXNRD2_Q9NNW7_279_GCAPSR (UniProt Q9NNW7)
The “probe-labelled cysteine peptide fold change” value of the first is higher: 0.165 for the first, 0.0601 for the second.

Going from “VAPA_Q9P0L0_128_CVFEMPNENDK (UniProt Q9P0L0)” to “TRIM33_Q9UPN9_276_KKEDVSESVGASGQRPVFCPVHK (UniProt Q9UPN9)”, the “probe-labelled cysteine peptide fold change” value rises from -0.217 to -0.0301.

Going from “VCPIP1_Q96JH7_469+472_CLLCGALSELHVPPEWLAPGGK (UniProt Q96JH7)” to “UBE2L6_O14933_86+98_IYHPNVDENGQICLPIISSENWKPCTK (UniProt O14933)”, the “probe-labelled cysteine peptide fold change” value falls from -0.12 to -0.606.

Going from “TSTA3_Q13630_116_VVSCLSTCIFPDK (UniProt Q13630)” to “UBN1_Q9NPG3_765_ELSCQAPLNK (UniProt Q9NPG3)”, the “probe-labelled cysteine peptide fold change” value falls from -0.0711 to -0.169.

Compared with “TRMT11_Q7Z4G4_161_KPQHVFSVLEDYGLDPNCIPENPHNIYFGR (UniProt Q7Z4G4)”, “TUBG1_P23258_138_IHEDIFDIIDREADGSDSLEGFVLCHSIAGGTGSGLGSYLLER<|>TUBG2_Q9NRH3_138_IHEDIFDIIDREADGSDSLEGFVLCHSIAGGTGSGLGSYLLER (UniProt Q9NRH3+P23258)” is higher in “probe-labelled cysteine peptide fold change” value: -0.0115 for the first, 0.194 for the second.

First: UBE3D_Q7Z6J8_52_TPEGCTEIQLPAEVR (UniProt Q7Z6J8)
Second: TPP1_O14773_365_GLTLLFASGDSGAGCWSVSGR (UniProt O14773)
The “probe-labelled cysteine peptide fold change” value of the first is higher: 0.0793 for the first, -0.146 for the second.

Compared with “UBR7_Q8N806_155_RPYPDPEDEIPDEMIQCVVCEDWFHGR (UniProt Q8N806)”, “UBA7_P41226_829_CQNYGIPPVNR (UniProt P41226)” is lower in “probe-labelled cysteine peptide fold change” value: 0.0312 for the first, -0.03 for the second.

Going from “TPRKB_Q9Y3C4_167_LSSQEESIGTLLDAIICR (UniProt Q9Y3C4)” to “VRK3_Q8IV63_418_FVDKPGPFVGPCGHWIRPSETLQK (UniProt Q8IV63)”, the “probe-labelled cysteine peptide fold change” value falls from 0.0132 to -0.347.

Compared with “UBE2O_Q9C0C9_375_NCAQGEGSMAK (UniProt Q9C0C9)”, “TRMT2A_Q8IZ69_463_VIGVELCPEAVEDAR (UniProt Q8IZ69)” is lower in “probe-labelled cysteine peptide fold change” value: -0.0634 for the first, -0.181 for the second.

Compared with “TXN2_Q99757_93_VVNSETPVVVDFHAQWCGPCK (UniProt Q99757)”, “VTA1_Q9NP79_87_QLGDNEAITQEIVGCAHLENYALK (UniProt Q9NP79)” is higher in “probe-labelled cysteine peptide fold change” value: -1.34 for the first, 0.0147 for the second.

For “UTP20_O75691_242_NMFHSCTGQAVK (UniProt O75691)”, the “probe-labelled cysteine peptide fold change” value was -0.122.
